“And” between values parts separate entries of the source, which are not always exact repeats. Equal values may be shown once. The campaign covered roughly 5,500 compounds. About 2,000 (36%) were called active. Not shown: some 18% with an inconclusive outcome. Cut-off read from the data, not from the text of the source: active = normalized growth mostly below about 0.91 (no sharp cut-off); inconclusive = no clear call, values can overlap the other calls; inactive = mostly above about 0.92. This is one part of the list.
Assay: chemical genetic growth profiling, strain panel (AID 1159580);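 note: tested at 20 µM; growth read once vehicle control cultures reached saturation at 30 °C; 1 = growth at the plate median or of vehicle wells; lower values mean less growth of the strain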
Conditions: S. cerevisiae deletion strains, growth OD

Measured: normalized growth

COc1ccc(C(CN(C)C)C2(O)CCCCC2)cc1 (stereo unspecified)
inactive: locus YAL013W, strain DEP1, stronger effect = lower value 1.01 | locus YAL021C, strain ccr4, stronger effect = lower value 0.976 | locus YAL026C, strain drs2, stronger effect = lower value 0.995 | locus YAL030W, strain snc1, stronger effect = lower value 0.988 | locus YBL061C, strain skt5, stronger effect = lower value 0.992 | locus YBR009C, strain hhf1, stronger effect = lower value 1.01 | locus YBR021W, strain FUR4, stronger effect = lower value 1.02 | locus YBR023C, strain chs3, stronger effect = lower value 1.01 | locus YBR171W, strain sec66, stronger effect = lower value 0.982 | locus YBR229C, strain ROT2, stronger effect = lower value 1.01 | locus YBR231C, strain swc5, stronger effect = lower value 1.03 | locus YBR279W, strain paf1, stronger effect = lower value 1.01 | locus YCL011C, strain gbp2, stronger effect = lower value 0.994 | locus YCL016C, strain dcc1, stronger effect = lower value 1.01 | locus YCL029C, strain bik1, stronger effect = lower value 0.979 | locus YCL069W, strain vba3, stronger effect = lower value 0.974 | locus YCR088W, strain abp1, stronger effect = lower value 0.99 | locus YDL005C, strain med2, stronger effect = lower value 0.978 | locus YDL035C, strain GPR1, stronger effect = lower value 1.02 | locus YDL040C, strain nat1, stronger effect = lower value 0.962 | locus YDL074C, strain BRE1, stronger effect = lower value 1.03 | locus YDL101C, strain DUN1, stronger effect = lower value 1.02 | locus YDL134C, strain PPH21, stronger effect = lower value 1.02 | locus YDL185W, strain tfp1, stronger effect = lower value 0.997 | locus YDL192W, strain arf1, stronger effect = lower value 0.991 | locus YDR001C, strain nth1, stronger effect = lower value 0.986 | locus YDR069C, strain doa4, stronger effect = lower value 0.973 | locus YDR101C, strain arx1, stronger effect = lower value 0.986 | locus YDR137W, strain rgp1, stronger effect = lower value 0.971 | locus YDR150W, strain NUM1, stronger effect = lower value 1.01 | locus YDR159W, strain sac3, stronger effect = lower value 0.974 | locus YDR162C, strain NBP2, stronger effect = lower value 0.985 | locus YDR195W, strain ref2 0.975 | locus YDR297W, strain sur2, stronger effect = lower value 0.994 | locus YDR318W, strain mcm21, stronger effect = lower value 0.996 | locus YDR334W, strain swr1, stronger effect = lower value 0.97 | locus YDR335W, strain msn5, stronger effect = lower value 0.996 | locus YDR388W, stronger effect = lower value 0.988 | locus YDR392W, strain spt3, stronger effect = lower value 0.985 | locus YDR502C, strain sam2, stronger effect = lower value 0.99 | locus YEL003W, strain gim4, stronger effect = lower value 0.976 | locus YEL037C, strain rad23, stronger effect = lower value 0.974 | locus YEL061C, strain CIN8 (second series), stronger effect = lower value 0.98 | locus YEL061C, strain CIN8, stronger effect = lower value 1.01 | locus YER015W, strain faa2, stronger effect = lower value 1.01 | locus YER016W, strain bim1, stronger effect = lower value 0.972 | locus YER110C, stronger effect = lower value 0.99 | locus YER111C, strain swi4, stronger effect = lower value 0.994 | locus YER155C, strain BEM2 (second series), stronger effect = lower value 0.962 | locus YER155C, strain BEM2, stronger effect = lower value 0.987 | locus YER167W, strain BCK2, stronger effect = lower value 1.01 | locus YFR010W, strain ubp6, stronger effect = lower value 0.987 | locus YGL078C, strain dbp3, stronger effect = lower value 0.989 | locus YGL086W, strain mad1, stronger effect = lower value 0.996 | locus YGL167C, strain pmr1, stronger effect = lower value 0.979 | locus YGL173C, strain kem1, stronger effect = lower value 0.987 | locus YGL227W, strain vid30, stronger effect = lower value 0.988 | locus YGL240W, strain doc1, stronger effect = lower value 0.992 | locus YGL248W, strain PDE1, stronger effect = lower value 1.01 | locus YGL253W, strain hxk2, stronger effect = lower value 0.999 | locus YGR078C, strain PAC10, stronger effect = lower value 1 | locus YGR135W, strain pre9, stronger effect = lower value 0.985 | locus YGR229C, strain SMI1, stronger effect = lower value 1.02 | locus YGR252W, strain gcn5, stronger effect = lower value 0.973 | locus YHR013C, strain ard1, stronger effect = lower value 0.932 | locus YHR027C, strain rpn1, stronger effect = lower value 0.987 | locus YHR030C, strain SLT2, stronger effect = lower value 1.01 and 1 | locus YHR079C, strain IRE1 (second series), stronger effect = lower value 0.99 | locus YHR079C, strain IRE1, stronger effect = lower value 1.01 | locus YHR094C, strain hxt1, stronger effect = lower value 0.997 | locus YHR129C, strain ARP1, stronger effect = lower value 1.01 | locus YHR142W, strain chs7, stronger effect = lower value 0.974 | locus YHR200W, strain rpn10, stronger effect = lower value 0.996 | locus YIL066C, strain RNR3, stronger effect = lower value 1.01 | locus YIL073C, strain SPO22, stronger effect = lower value 1.04 | locus YIL125W, strain kgd1, stronger effect = lower value 0.998 | locus YIR030C, strain dcg1, stronger effect = lower value 0.986 | locus YJL092W, strain hpr5, stronger effect = lower value 0.976 | locus YJL095W, strain BCK1 (second series), stronger effect = lower value 0.984 | locus YJL095W, strain BCK1, stronger effect = lower value 1.01 and 0.997 | locus YJL115W, strain asf1, stronger effect = lower value 0.958 | locus YJL129C, strain trk1, stronger effect = lower value 0.989 | locus YJL134W, strain LCB3, stronger effect = lower value 1.01 | locus YJL154C, strain vps35, stronger effect = lower value 0.974 | locus YJL164C, strain tpk1, stronger effect = lower value 1 | locus YJL166W, strain qcr8, stronger effect = lower value 0.971 | locus YJL168C, strain set2, stronger effect = lower value 0.997 | locus YJL187C, strain SWE1 (second series), stronger effect = lower value 1.01 | locus YJR043C, strain POL32, stronger effect = lower value 1 | locus YJR066W, strain TOR1, stronger effect = lower value 0.979 | locus YJR075W, strain HOC1, stronger effect = lower value 1.02

Reference: PubChem BioAssay AID1159580 (chemical genetic matrix, 2015)
